The list is not random: actives were taken first. Their share in the collection is about 19%.
Shiga inhibitor – blocks Shiga toxin action in Vero cells. Vero cells, Shiga toxin protein synthesis inhibition reporter. inhibition, % at 38.7 µM. 9.2% of 290,000 active. AID 2315; in the data active = inhibition mostly above about 28%, no sharp cut-off; inactive = mostly below about 43%
Lassa entry inh – blocks Lassa virus binding to or entry into cells | Potency, µM (series often up to 37.9 µM), usual class: inhibitors | AID 540256 | Lassa virus pseudotype entry inhibition, cell reporter | 1.2% of 300,000 active; calls by dose curve; tested in HEK293 cells; also: nearly all actives have a fitted effect of over 50% in size
Pf growth 48h – P. falciparum growth inhibition at 48 hours (one generation); P. falciparum luciferase growth in erythrocytes, 48 h; Potency, µM (top dose mostly 28.7 µM), usual class: inhibitors; 5.9% of 310,000 active
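Luciferase-expressing parasites in RBCs, 2% Hct / 0.1% parasitemia final; RPMI 1640 + 0.5% Albumax; 37 C, 5% CO2, one generation; luminescence read-out, lower signal = inhibition.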
MARV entry inh – inhibitors of Marburg virus binding or cell entry | Marburg virus pseudotyped entry inhibition, cell reporter | Potency, µM (doses to about 37.8 µM), hits mostly inhibitors | 1.8% of 300,000 active; calls by dose curve; tested in HEK293 cells
Pf growth 96h – P. falciparum growth inhibition at 96 hours; P. falciparum luciferase reporter growth, 96 h; Potency, µM (series often up to 28.7 µM), hits mostly inhibitors; 6.9% of 320,000 active; AID 504834
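Cell-based qHTS: luciferase-tagged P. falciparum in erythrocytes (2% hematocrit, 0.05% parasitemia final) incubated with compounds for 96 hours, 37 C, 5% CO2; luciferase detection reagent then added and luminescence measured.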
Cycloheximide cs – counter-screen for Shiga toxin inhibitors: cycloheximide protein synthesis inhibition; cell reporter, cycloheximide protein synthesis inhibition counterscreen; max response, %; 12% of 300,000 active; AID 2314; in the data active = max response mostly above about 13%, no sharp cut-off; inactive = mostly below about 14%; also: read at 38.3 µM for the half of the compounds with a filed dose
Hits are given with their value; . = inactive; ? = inconclusive; / = no result given; + = active, no number; [ ] = remark or other dose. Unless noted, calls follow the shape of the dose curve; as a rule, active = well fitted inhibition curve with a large enough effect; inconclusive = small, poorly fitted or top-dose-only effect, or another doubt; inactive = no such curve, though single readings can be large or run the other way.

SMILES	Shiga inhibitor	Lassa entry inh	Pf growth 48h	MARV entry inh	Pf growth 96h	Cycloheximide cs
CCC(=O)NC(=S)Nc1ccc(NC(=O)c2ccco2)c(OC)c1	+	.	.	.	.	.
Nc1c2c(nc3sc4c(c13)CCCC4)CCCCC2	130	?	.	.	0.83µM	71
Cn1c2ccccc2c2nnc(SCC(=O)Nc3ccccc3F)nc21	/	/	.	/	?	.
CCCC(=O)N1CC(=O)Nc2ccc(Br)cc2C1c1ccc(F)cc1 (configuration not stated)	.	.	?	11µM	.	.
CCC(=O)Nc1ccccc1C(=O)OCC(=O)c1ccccc1	89	?	.	.	.	20
CCN(CC)CCCNC(=O)C1CCN(C(=O)c2oc3cc4sc(N(C)C)nc4cc3c2C)CC1	.	/	.	/	12µM	19
CS(=O)(=O)N(CC(=O)Nc1cccc([N+](=O)[O-])c1)c1ccccc1F	.	/	.	/	.	.
CCOc1ccc(NS(=O)(=O)c2ccc3c(c2)CCN3C(=O)CCC(=O)O)cc1	.	.	.	.	?	.
CC(=O)NC(=S)Nc1ccccc1C(=O)NC1CCCCC1	.	.	.	.	8.3µM	.
CC(C)[C@@H]1NC(=O)c2cc([N+](=O)[O-])cc(F)c2NCCC[C@@H](C(N)=O)NC(=O)[C@H](CO)NC1=O	.	?	.	?	9.3µM	.
CCCn1c(COc2ccccc2)nc2ccccc21	.	.	?	?	?	8.3
CCOC(=O)N1CCC(N2Cc3cccc(C(=O)NCc4ccccc4OC)c3C2=O)CC1	.	.	13µM	.	.	.
Cc1noc(NS(=O)(=O)c2ccc(NC(=O)c3ccc(OC(C)C)cc3)cc2)c1C	.	.	.	?	.	.
O=C(N/N=C/c1ccc(O)cc1)/C(=C/c1ccccc1)CCO	.	.	13µM	.	?	14
O=C1CCN(CCc2ccccc2)CCN1CCSc1ccccc1	.	/	.	/	.	23
CC12COC3(C(=O)Nc4ccc(F)cc4)CC1CCC32C (configuration not stated)	.	.	.	.	.	.
CCOC(=O)/C(C(=O)Nc1ccc(Cl)cc1Cl)=C1/NC(C)(C)Cc2ccccc21	.	/	.	/	.	.
CCCCn1c(-c2ccc(F)c(F)c2)nc2cc3[nH]c(=O)c(C(C)C)nc3cc21	.	/	.	/	?	.
CC(OC(=O)C1=Cc2ccccc2OC1)C(=O)NC(C)(C)C (configuration not stated)	.	/	.	/	.	.
COc1ccc(-c2nnc(SCC(=O)NCc3cccs3)n2C(C)C)cc1	.	.	/	.	?	.
CCOC(=O)CNC(=O)CSc1nnc(-c2ccco2)n1N	.	.	.	.	?	.
O=C(Nc1ccc2[nH]ncc2c1)c1ccccc1Br	.	?	.	?	?	18
O=C1CSC(=Nc2ccc(O)cc2)N1c1ccc(O)cc1	.	.	?	?	10µM	.
CC(=O)c1ccc(NC(=O)Cc2ccsc2)cc1	69.0	.	.	.	.	30.0
COc1ccccc1C(=O)OCC(=O)c1cccc([N+](=O)[O-])c1	.	.	.	.	.	28
SMILES	Shiga inhibitor	Lassa entry inh	Pf growth 48h	MARV entry inh	Pf growth 96h	Cycloheximide cs
COc1ccccc1N1CCN(/N=C/c2cc([N+](=O)[O-])ccc2Cl)CC1	.	/	.	/	.	.
Cc1oncc1C(=O)N1CCCC(CO)(Cc2ccc(F)cc2F)C1 (configuration not stated)	.	.	.	?	.	17.0
Cc1ccc(CN2CCc3[nH]c(=S)[nH]c(=O)c3C2)cc1	.	/	.	/	.	.
CSc1ncccc1C(=O)OCC(=O)Nc1ccc(S(=O)(=O)N2CCCC2)cc1	.	.	.	.	.	.
CS(=O)(=O)N(CC(=O)N1CCCCCC1)c1cccc(Br)c1	.	.	.	.	12µM	.
O=C(O)CCCCCNc1nc(=S)[nH]c2ccccc12	.	.	?	.	.	.
COc1cccc2cc(C(=O)Nc3ccc(F)cc3)c(=Nc3ccc(C(=O)O)cc3)oc12	76	/	.	/	.	51
Cn1c(CS(=O)Cc2c(Cl)cccc2Cl)nnc1SCc1c(Cl)cccc1Cl (configuration not stated)	.	.	?	?	4.7µM	.
O=C(COc1ccccc1)NC(=S)N1CCc2ccccc21	38	.	.	.	.	40
CN(C)CCCNC(=O)c1cc(Br)ccc1Cl	.	.	/	.	9.3µM	.
Cc1ccccc1Oc1ncnc(N)c1[N+](=O)[O-]	.	.	.	.	?	.
COc1ccccc1CNC(=O)CCC(=O)N1Cc2cccc(OC)c2Oc2ncccc21	.	/	.	/	9.28µM	.
CN[C@H](C)[C@H](O)c1ccccc1	.	/	/	/	/	.
CCOc1ccc(N2CC(c3nc4ccccc4n3CCOc3ccccc3)CC2=O)cc1 (configuration not stated)	/	.	/	?	/	/
Cc1cccc(-c2n[nH]c(=S)n2/N=C/c2cccs2)c1	.	/	.	/	.	.
COc1cc2c(cc1OC)C(Cc1ccc(O)cc1)NCC2 (configuration not stated)	.	.	.	?	.	.
Cc1c(NS(=O)(=O)c2ccc(Br)s2)c(=O)n(-c2ccccc2)n1C	.	.	.	?	.	.
COc1ccc(N(C(=O)c2snc(C(N)=O)c2N)C(C(=O)NC2CCCCC2)c2ccc(F)cc2)c(OC)c1 (configuration not stated)	.	?	?	?	.	.
O=C(COC(=O)COc1ccccc1)Nc1ccc2c(c1)OCCO2	/	.	/	.	/	/
N/C(=N\OC(=O)Oc1ccccc1)c1ccc([N+](=O)[O-])cc1	.	?	.	.	.	.
CCOC(=O)C1=C(CS(=O)(=O)c2ccccc2)NC(=O)NC1c1ccc(O)c(OC)c1 (configuration not stated)	.	.	.	.	.	.
CCCC(=O)Nc1ccc(Cl)c(NC(=O)c2ccco2)c1	.	?	.	.	/	.
CC(=O)c1ccc(Oc2cc(C)nc(NCc3ccccc3)n2)cc1	.	?	?	?	?	.
CC12CC3(C)CC(C)(C1)CC(C(=O)NC(=S)N1CCCC1)(C2)C3	.	.	6.57µM	?	?	.
O=S(=O)(Nn1cnnc1)c1ccccc1	.	.	.	.	?	.
Cc1ccc(-c2cc(C(=O)NCCCN3CCOCC3)no2)cc1	.	.	?	.	/	.
Cc1cccc(OCC(O)CN2CCN(c3ccccn3)CC2)c1C (configuration not stated)	.	/	.	/	.	.
COC(=O)CSc1nc2cc3c(cc2cc1C#N)OCO3	90	?	.	?	/	38
COc1ccc(OC)c(/C=C/C(=O)N(C)CC(=O)Nc2ccc(C)cc2)c1	.	.	.	.	.	.

Screens: PubChem BioAssay, National Center for Advancing Translational Sciences (NCATS)
